Entries with a potency or affinity are not part of this list. Calls of active or inactive are those of the source.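 Rule for the calls: active = at least 35% decrease in signal relative to neutral control well mean; inactive = the rest, opposite-direction activity included.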

Caspase-6 (Homo sapiens), sequence (P55212 24-179 limits assumed): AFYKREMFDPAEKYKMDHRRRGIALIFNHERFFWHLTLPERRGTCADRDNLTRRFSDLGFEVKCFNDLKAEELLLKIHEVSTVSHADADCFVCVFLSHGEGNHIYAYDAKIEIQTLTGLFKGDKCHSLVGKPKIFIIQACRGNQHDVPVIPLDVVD
Caspase-6 (Homo sapiens), sequence (P55212 194-293 limits assumed): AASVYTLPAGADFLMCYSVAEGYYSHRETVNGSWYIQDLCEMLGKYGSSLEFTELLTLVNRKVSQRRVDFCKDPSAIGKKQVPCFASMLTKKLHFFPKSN

The assay concerns the target Caspase-6 (Homo sapiens) (UniProt P55212). Put plainly: inhibition of CASP6 peptide cleavage – biochemical, VEID-R110 fluorescence, dry powder retest, dose response (AID 743332). To be noted: purified caspase-6, Z-VEID-R110 cleavage fluorescence; series mostly up to 35 µM.
As to `O=C(c1cccs1)N1CCN(S(=O)(=O)c2ccccc2)CC1`, the call was inactive.
In the case of `CC(=O)Nc1ccc(C(=O)N2CCN(S(=O)(=O)c3ccc(C)cc3)CC2)cc1` it was “inactive”; in that of `O=S(=O)(c1ccccc1)N1CCN(Cc2ccccc2)CC1`, “inactive”.
Take `O=C(c1ccc2c(c1)OCCO2)N1CCN(S(=O)(=O)c2ccccc2)CC1`: the outcome was inactive.
On to `CC(=O)Nc1ccc(S(=O)(=O)N2CCN(C(=O)c3ccc(C)cc3)CC2)cc1`, for which the compound was classed as inactive.
Take `Cc1ccc(S(=O)(=O)N2CCN(C(=O)C3COc4ccccc4O3)CC2)cc1` (stereo not given): the result was inactive.
For `COc1ccc(S(=O)(=O)N2CCN(C(=O)c3ccccc3)CC2)cc1` the value was “inactive”.
On to `CC(=O)Nc1ccc(S(=O)(=O)N2CCN(C(=O)c3ccccc3)CC2)cc1`, for which the outcome was inactive.
On to `COc1ccc(C(=O)N2CCN(S(=O)(=O)c3ccccc3)CC2)cc1`, for which the compound was classed as inactive.
As to `Cc1ccc(S(=O)(=O)N2CCN(C(=O)c3ccco3)CC2)cc1`, the outcome was inactive.
`O=C(c1ccoc1)N1CCN(S(=O)(=O)c2cccnc2)CC1`: the compound was classed as inactive.
`O=C(c1ccccn1)N1CCN(S(=O)(=O)c2ccccc2)CC1`: the outcome was inactive.
In the case of `Cc1ccc(C(=O)N2CCN(S(=O)(=O)c3ccccc3)CC2)cc1` it was “inactive”; in that of `O=C(c1cccnc1)N1CCN(S(=O)(=O)c2cccnc2)CC1`, “inactive”; in that of `O=C(c1ccccc1)N1CCN(S(=O)(=O)c2cccnc2)CC1`, “inactive”.
Take `O=C(c1ccc(F)cc1)N1CCCN(S(=O)(=O)c2ccc(F)cc2)CC1`: the result was inactive.
For `O=C(c1ccccc1)N1CCN(S(=O)(=O)c2ccc(Cl)cc2)CC1` the value was “inactive”; for `CC(=O)N1CCCc2cc(S(=O)(=O)N3CCN(C(=O)C4COc5ccccc5O4)CC3)ccc21` (stereo not given), “inactive”; for `Cc1ccc(C(=O)N2CCN(S(=O)(=O)c3ccccc3)CC2)o1`, “inactive”.
In the case of `Cc1ccc(S(=O)(=O)N2CCCN(C(=O)c3ccoc3)CC2)cc1` it was “inactive”.
For `O=C(c1ccccc1)N1CCCC(NS(=O)(=O)c2ccccc2)C1` (stereo not given), the compound was called inactive.
In the case of `[O-][n+]1c2c(nn1-c1ccccc1)-c1nonc1CC2` it was “inactive”; in that of `[O-][n+]1c2c(nn1-c1ccccc1Cl)-c1nonc1CC2`, “inactive”; in that of `Cc1ccc(C(=O)N2CCN(S(=O)(=O)c3ccc(C)cc3)CC2)cc1`, “inactive”.
For the compound `Cc1ccc(S(=O)(=O)N2CCN(C(=O)c3ccccc3)CC2)cc1`, the outcome was inactive.
On to `Cc1cccc(C(=O)N2CCCN(S(=O)(=O)c3ccc4c(c3)OCCO4)CC2)c1`, for which the compound was classed as inactive.
For `Cc1ccc(C(=O)N2CCN(S(=O)(=O)c3ccc4c(c3)OCCO4)CC2)cc1` the value was “inactive”; for `O=C(C1COc2ccccc2O1)N1CCN(S(=O)(=O)c2ccccc2F)CC1` (stereo not given), “inactive”; for `Cc1ccc(C(=O)N2CCCN(S(=O)(=O)c3ccc(C)cc3)CC2)cc1`, “inactive”.
`O=C(C1COc2ccccc2O1)N1CCN(S(=O)(=O)c2ccccc2)CC1` (stereo not given): the outcome was inactive.

Source of the values: PubChem BioAssay AID743332 (Broad Institute, 2014).
